Source: PubChem
aSyn UTR act = Activators via SNCA 5'UTR binding, MLPCN | alpha-synuclein 5'UTR reporter, activators screen | activity score, % (tested at 7.5 µM), hits read low | 300,000 tested, 7.1% active; in the data active means activity score below about -60%
The depositor's hits bear a star. These entries were drawn from the full list.

What do the screens show for `Cc1ccc(C2/C(=C(/O)c3cnn(-c4ccccc4)c3C)C(=O)C(=O)N2CCCN2CCOCC2)o1` (stereo not given)?
aSyn UTR act: -111*

Results for O=C(Nc1ccc2c(c1)oc1ccccc12)c1ccc2c(c1)OCO2 ?
aSyn UTR act: -233*

What do the screens show for `COc1cc2c(cc1OC)CN(C(=O)c1cc3ccccc3oc1=O)CC2`?
aSyn UTR act: -99*

How did N#Cc1cc2c(nc1SCc1ccncc1)CCC2 do in these assays?
aSyn UTR act: -95*

How did COc1ccc(/C=N/N2CCN(c3ccccc3OC)CC2)cc1Br do in these assays?
aSyn UTR act: -101*

What do the screens show for `Cc1c(O)ccc(/C=N/Nc2nc(-c3cccnc3)nc3ccccc23)c1O`?
aSyn UTR act: -77*

What do the screens show for `COc1ccc(-c2csc(N3N=C(C)C(C)C3=O)n2)cc1` (stereo not given)?
aSyn UTR act: -87*

What do the screens show for `Oc1c(Cl)cc(Cl)cc1C=Nc1cc(C(F)(F)F)ccc1N1CCc2ccccc2C1`?
aSyn UTR act: -98*

How did OCCCN=c1cc(-c2ccccc2)oc2ccc(Cl)cc12 do in these assays?
aSyn UTR act: -440*

Results for Cc1ccc(C(=O)Nc2nc3ccccc3c(=O)s2)cc1 ?
aSyn UTR act: -190*

Results for O=C(Nc1nc(-c2cccs2)cs1)C1=COCCO1 ?
aSyn UTR act: -173*

How did O=C(CO/N=C/c1ccccc1O)N1CCc2ccccc21 do in these assays?
aSyn UTR act: -67*

What do the screens show for `CCOc1ccc(-c2cc(CCCC(=O)NCCCOC)no2)cc1`?
aSyn UTR act: 87

What do the screens show for `COc1ccc(NC(=O)Cn2nnc(-c3ccccc3NS(=O)(=O)c3ccc(OC)cc3)n2)cc1`?
aSyn UTR act: 107

Results for Cc1[nH][nH]c(=O)c1C=Nc1ccc(C(F)(F)F)cc1 ?
aSyn UTR act: -77*

What do the screens show for `O=C(/C=C/c1cccc(O)c1)c1ccc(N2CCOCC2)cc1`?
aSyn UTR act: -182*

What do the screens show for `Cc1nn2c(N)c(-c3ccccc3)cnc2c1-c1ccccc1`?
aSyn UTR act: -131*

Results for O=C(Nc1ccc(CN2CCCCC2)cc1)c1ccc(Br)o1 ?
aSyn UTR act: -76*

Results for N#Cc1cc(-c2ccccc2)nn1-c1ccccc1 ?
aSyn UTR act: -68*

How did O=C(COc1ncnc2ccccc12)c1ccc(Cl)cc1 do in these assays?
aSyn UTR act: -204*

What do the screens show for `Cc1cccc(NC(=O)c2ccoc2C)n1`?
aSyn UTR act: -86*

How did CCOC(=O)c1csc(Nc2nc3ccc(F)cc3s2)n1 do in these assays?
aSyn UTR act: -82*

What do the screens show for `Cc1ccc(C(=O)c2cc([N+](=O)[O-])ccc2N2CCCCC2)cc1`?
aSyn UTR act: 81

How did Cc1cc(C(=O)CN2C(=O)NC3(CCCCC3C)C2=O)c(C)n1Cc1cccs1 (stereo not given) do in these assays?
aSyn UTR act: -165*

What do the screens show for `CCCS(=O)(=O)c1nc(S(=O)(=O)c2ccc(C)cc2)c(N2CCN(C)CC2)s1`?
aSyn UTR act: -69*

Results for Cc1ccc(COc2ccccc2-c2cc(C(=O)N/N=C/c3cccnc3)[nH]n2)cc1 ?
aSyn UTR act: -77*

How did CCc1nnc(NC(=O)c2ccc(NC(=O)C(C)C)cc2)s1 do in these assays?
aSyn UTR act: -101*

Results for Cc1nc(NC(=O)CCl)sc1C(=O)N(C)C ?
aSyn UTR act: -70*

Results for O=C(Nc1c(F)cc(F)cc1Br)c1cc(-c2ccc(O)cc2)on1 ?
aSyn UTR act: -101*

What do the screens show for `CS/C(N)=N/N=C/c1ccc2c(c1)OCO2`?
aSyn UTR act: -119*

What do the screens show for `Cc1ccc(C(=O)Nc2nc(=O)n(C(=O)c3ccccc3Cl)s2)cc1`?
aSyn UTR act: -104*

How did Nc1c(C(=O)Nc2nc3ccccc3s2)sc2nc(-c3cccs3)ccc12 do in these assays?
aSyn UTR act: 106

What do the screens show for `Cc1cc(N)n2ncc(-c3ccc(F)cc3)c2n1`?
aSyn UTR act: -104*

How did COC(=O)C1C(=O)C=C(Nc2ccc(F)cc2F)CC1c1ccccc1 (stereo not given) do in these assays?
aSyn UTR act: -114*

What do the screens show for `O=[N+]([O-])c1cccc(/C=C/c2nc3ccc([N+](=O)[O-])cc3[nH]2)c1`?
aSyn UTR act: -152*

Results for CCOC(=O)C1=C(CSc2nc(-c3ccccc3)ccc2C#N)OC(N)=C(C#N)C1c1ccccc1 (stereo not given) ?
aSyn UTR act: -103*

What do the screens show for `CCN(CC)c1ccc2cc(C(N)=O)c(=N)oc2c1`?
aSyn UTR act: -67*

What do the screens show for `C=CCOc1ccc(CNc2nccs2)cc1`?
aSyn UTR act: -74*

Results for O=C(NNC(=S)Nc1ccccc1Cl)c1ccccc1 ?
aSyn UTR act: -98*

How did CC(=O)Nc1ccc(S(=O)(=O)NC2=C(N3CCN(C)CC3)C(=O)c3ccccc3C2=O)cc1 do in these assays?
aSyn UTR act: 71

How did CCOC(=O)C1(Cc2ccccc2Cl)CCN(C(=O)CN2CCOC2=O)CC1 do in these assays?
aSyn UTR act: -145*

How did Nc1ccc2nc(-c3cc(Cl)c(N)c(Cl)c3)[nH]c2c1 do in these assays?
aSyn UTR act: -279*

Results for CCOC(=O)C1C(=O)C=C(Nc2ccccc2F)CC1c1ccccc1 (stereo not given) ?
aSyn UTR act: -114*

Results for Cc1n[nH]c(=S)n1/N=C/c1ccc(OCc2ccc(Cl)cc2)cc1 ?
aSyn UTR act: -99*

Results for O=c1[nH]c2ccccc2nc1/C=C/c1ccccc1 ?
aSyn UTR act: -165*

What do the screens show for `O=c1oc(Nc2cccc(F)c2)nc2ccccc12`?
aSyn UTR act: -64*

What do the screens show for `Nc1nccc(/C=C/c2ccc(Cl)cc2)n1`?
aSyn UTR act: -112*

What do the screens show for `CC(C)NC(=O)c1ccc2c3n(nc2c1)-c1ccc(Cl)cc1CO3`?
aSyn UTR act: -176*

Results for CCOc1ccc(C(=O)N2CCn3c2nc2ccccc23)cc1 ?
aSyn UTR act: -69*

What do the screens show for `OC(CNc1ncnc2sccc12)c1ccccc1` (stereo not given)?
aSyn UTR act: -97*

Results for CCC(=O)Nc1nnc(/C=C/c2ccc(OC)cc2)s1 ?
aSyn UTR act: -141*

What do the screens show for `CCOc1ccccc1N/C=C(\C#N)c1nc2ccccc2n1C`?
aSyn UTR act: -76*

What do the screens show for `Cc1nn(-c2ccccc2)c2sc(C(=O)N3CCOCC3)cc12`?
aSyn UTR act: -87*

Results for Clc1ccc(SCc2cc(-c3ccccc3)on2)cc1 ?
aSyn UTR act: -75*

Results for CCOCCCNC(=O)c1ccc(Br)cc1 ?
aSyn UTR act: -84*

How did CCCc1ccc(OCc2ccc(C(=O)N/N=C/c3cccnc3)o2)cc1 do in these assays?
aSyn UTR act: -143*

Results for CCc1ccc(-c2nnn(CCC(=O)OC)n2)cc1 ?
aSyn UTR act: 77

Results for Cc1cc(SCC(=O)N/N=C/c2ccc(O)cc2O)nc2ccccc12 ?
aSyn UTR act: 58

How did C/C(=N/NC(=O)C(O)(c1ccccc1)c1ccccc1)c1ccc([N+](=O)[O-])o1 do in these assays?
aSyn UTR act: -66*

Results for CCOc1ccc(-c2cc(CCCC(=O)Nc3cc(OC)ccc3OC)no2)cc1 ?
aSyn UTR act: 83

Results for COc1ccc(N=C2NC(=O)/C(=C/c3ccco3)S2)cc1 ?
aSyn UTR act: -127*

Results for O=S1(=O)C=C(Sc2nnc(-c3ccccc3)o2)c2ccccc21 ?
aSyn UTR act: -118*

How did O=C(Nc1ccccn1)Nc1cccs1 do in these assays?
aSyn UTR act: -77*

How did CC1(C)CC(=O)c2cnc(N3CCN(c4ccccc4)CC3)nc2C1 do in these assays?
aSyn UTR act: -62*

What do the screens show for `CC(=O)c1c(CSc2ccccc2)oc2ccc(O)c(CN(C)C)c12`?
aSyn UTR act: -63*
